# Source: PubChem BioAssay (EPA / NIEHS)
# The source made the active and inactive calls. Rule for the calls: active = hit-call score of the fitted dose curve at least 0.9, where 1 is the maximum; inactive = score below 0.9.
# Test: APR_HepG2_CellCycleArrest_72hr: Apredica 72-hour HepG2 Assay for Cell Cycle Arrest (AID 2282914)
# Conditions: high-content imaging, actives raise or lower the signal
# Description: APR_HepG2_72hr is a cell-based, multiplexed-readout assay that uses HepG2, a human liver cell line, with measurements taken at 72 hours after chemical dosing in a 384-well plate.APR_HepG2_CellCycleArrest_72hr is one of 10 assay component(s) measured or calculated from the APR_HepG2_72hr assay. It is designed to make measurements of cell phenotype, a form of morphology reporter, as detected with fluorescence intensity signals by HCS Fluorescent Imaging technology.Data from the assay component APR_HepG2_CellCycleArrest_72hr was analyzed into 1 assay endpoint. This assay endpoint, APR_HepG2_CellCycleArrest_72hr, was analyzed with bidirectional fitting relative to DMSO as the negative control and baseline of activity. Using a type of morphology reporter, measures of all nuclear dna for gain or loss-of-signal activity can be used to understand the signaling at the pathway-level as they relate to the gene . Furthermore, this assay endpoint can be referred to as a primary readout, because this assay has produced multiple assay endpoints where this one serves a signaling function. To generalize the intended target to other relatable targets, this assay endpoint is annotated to the cell cycle intended target family, where the subfamily is arrest.
# Cells were treated with dimethyl sulfoxide (DMSO) as a solvent control at a final concentration of 0.5% v/v or with compounds in DMSO with a resulting final DMSO concentration of 0.5% v/v. Compound treatment was done at concentrations of 0.39, 0.78, 1.56, 3.12, 6.24, 12.5, 25, 50, 100, and 200 uM in duplicate on each plate. Cells were treated with compounds for 1, 24, or 72 hr. Carbonyl […] m-chloro-phenylhydrazone (CCCP) and taxol were used as positive controls for mitochondrial function and cytoskeletal stability, respectively; DMSO served as the negative control for this experiment. Cells were fixed by the direct addition of 50 uL formaldehyde in Hank's Balanced Salt Solution (HBSS) to a final concentration of 3.7%. After incubation in the fixation medium for 30 min at room temperature (293-298 K), cells were rinsed twice with HBSS and treated with cell permeabilization buffer (16 uL of 0.5% Triton X-100) for 10 min at room temperature (293-298 K) before labeling. For mitochondrial membrane potential and mitochondrial measurements, pre-fixed cells were incubated with 50 uL of MitoTracker Red CMXRos (Invitrogen) at a concentration of 250 nM for 30 min before fixation. In the remaining cases, post-fixed cells were labeled by incubation with a multiplexed mixture of primary antibodies in HBSS for 60 min at room temperature (293-298 K) to detect immunoreactivity of c-Jun (1:500), phospho-histone H3 (1:100), phospho-histone H2A.x (1:200), p53 (1:400), alpha-tubulin (1:200) and Hoechst 33342 (2 ug/mL). Cells were labeled for multiplexed imaging on two separate plates: a) Hoechst 33342, MitoTracker Red, phospho-histone H3, and alpha-tubulin, and b) Hoechst 33342, phospho-histone H2A.x, and c-Jun. A final rinse with HBSS (50 uL) was performed before analysis. The primary and secondary antibodies for the proteins were phospho-histone H3 (rabbit anti-phospho-histone H3 and FITC-donkey anti-rabbit IgG), phospho-histone H2A.x (mouse anti-phospho-histone H2A.x and FITC-donkey anti-mouse IgG), c-Jun (rabbit anti-phospho-c-Jun and Cy3-donkey anti-rabbit IgG), p53 (sheep anti-p53 and Cy5-donkey anti-sheep IgG), alpha-tubulin (mouse anti-alpha-tubulin and Cy5-donkey anti-mouse IgG). These antibodies are available as the CellCiphr HepG2 assay kit (Millipore).Digital images of each well were captured using a Cellomics ArrayScan VTI (Thermo Scientific Cellomics) (0.8 NA objective, 0.63x optical coupler, and XF-93 filter set) at 20x magnification. The images were acquired using the autofocus feature of the ArrayScan instrument, which entails the following steps. First, the camera focuses on channel 1 (Hoechst 33342), where nuclei are identified. Second, a Z offset of 1 um is used for capturing mitochondria (MitoTracker Red). […]
Structure (SMILES),outcome,AC50
Oc1ccccc1Cl,inactive,–
Oc1ccc2ccc3cccc4ccc1c2c34,inactive,–
O=C(N[C@H](c1ccccc1)[C@@H]1CN2CCC1CC2)c1c(Cl)ccc(C(F)(F)F)c1Cl,–,30.6 µM (active)
CC(C)(C)OOC(=O)c1ccccc1,–,21.8 µM (active)
CC(C)(OOC(C)(C)c1ccccc1)c1ccccc1,inactive,–
O=C(O)C1C2CCC(O2)C1C(=O)O (stereo not given),inactive,–
CCN(CC)N=O,inactive,–
C[C@]12C=CC3=C4CCC(=O)C=C4CC[C@H]3[C@@H]1CC[C@@H]2O,inactive,–
c1ccc(NNc2ccccc2)cc1,–,104 µM (active)
CCCCCCCCCCCCCN1CC(C)OC(C)C1 (stereo not given),–,70.4 µM (active)
ClC1=C(Cl)[C@]2(Cl)[C@H]3[C@H]([C@@H]4C=C[C@H]3C4)[C@@]1(Cl)C2(Cl)Cl,–,16.2 µM (active)
[Cl-].[Cl-].[Hg+2],inactive,–
C1=Cc2cccc3cccc1c23,inactive,–
Cn1cc(-c2ccccc2)c(=O)c(-c2cccc(C(F)(F)F)c2)c1,–,107 µM (active)
CCCCCCCCOC(=O)c1ccc(C(=O)OCCCCCCCC)c(C(=O)OCCCCCCCC)c1,inactive,–
CC(C)(C)OOC(C)(C)CCC(C)(C)OOC(C)(C)C,–,55.1 µM (active)
c1ccc2c(c1)oc1ccccc12,inactive,–
O=P(OCCCl)(OCCCl)OCCCl,inactive,–
O=[N+]([O-])C(Br)(CO)CO,inactive,–
OCCCBr,inactive,–

Structure (SMILES),outcome,AC50
Cc1ccc(N)c(N)c1,inactive,–
Nc1ccc(N=Nc2ccccc2)cc1,–,23.6 µM (active)
CC(C)(C)C(O)(CCc1ccc(Cl)cc1)Cn1cncn1 (stereo not given),–,102 µM (active)
CCOC(=O)[C@]1(c2ccccc2)Oc2ccccc2[C@@H]1N,inactive,–
Brc1ccc(Oc2ccccc2)cc1,inactive,–
CC(O)CCO (stereo not given),inactive,–
CO[C@@H]1[C@H](OC(=O)NC(=O)CCl)CC[C@]2(CO2)[C@H]1[C@@]1(C)O[C@@H]1CC=C(C)C,inactive,–
CN(C)c1ccccc1,inactive,–
CCCCOC(=O)c1ccccc1C(=O)OCc1ccccc1,–,92.5 µM (active)
CN(C)[C@@H]1C(=O)C(C(N)=O)=C(O)[C@@]2(O)C(=O)C3=C(O)c4c(O)cccc4[C@@](C)(O)[C@H]3C[C@@H]12,inactive,–
COP(=S)(OC)SCN1C(=O)c2ccccc2C1=O,inactive,–
CCC(C)c1ccc(O)cc1 (stereo not given),inactive,–
CCCSC(=O)N(CCC)CCC,inactive,–
CN(C)c1ccc(C(=O)c2ccc(N(C)C)cc2)cc1,–,0.639 µM (active)
CCN(CC)CCO,inactive,–
Nc1ccc(Cl)cc1N,–,1.46 µM (active)
Clc1ccc(Cl)c(Cl)c1,inactive,–
O=C(Oc1ccc(Br)cc1)N1CCN2CCC1CC2,–,96.3 µM (active)
ClC1=C(Cl)C2(Cl)C3C(Cl)C=CC3C1(Cl)C2(Cl)Cl (stereo not given),–,26.7 µM (active)
Cc1cccc(N)c1N,–,7.98 µM (active)
